Unmarked numbers belong to inactive results. No rule for the calls is given here.

The test deals with Pantothenate synthetase (Mycobacterium tuberculosis (strain ATCC 25618 / H37Rv)) (UniProt P9WIL5). Description: Coupled enzyme confirmation of inhibitors against recombinant Mtb PanC (AID 375).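 Also: 0% = full reaction with vehicle and 100% = no enzyme background.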 The conditions noted are these: coupled enzyme assay; at 10 µM, stronger effect = higher value.
Pantothenate synthetase (Mycobacterium tuberculosis (strain ATCC 25618 / H37Rv)), sequence (P9WIL5 whole entry, looked up): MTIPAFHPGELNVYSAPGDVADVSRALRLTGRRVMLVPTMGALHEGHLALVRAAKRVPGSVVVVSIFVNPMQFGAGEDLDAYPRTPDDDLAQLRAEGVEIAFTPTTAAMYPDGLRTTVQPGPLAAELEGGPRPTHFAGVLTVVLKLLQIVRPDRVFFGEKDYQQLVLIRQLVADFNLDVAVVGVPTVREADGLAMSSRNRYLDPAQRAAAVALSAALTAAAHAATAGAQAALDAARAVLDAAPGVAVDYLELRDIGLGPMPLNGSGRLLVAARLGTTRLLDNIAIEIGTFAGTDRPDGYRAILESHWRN
`CS(=O)(=O)N(CC(=O)N1CCCCCC1)c1ccccc1`: the inhibition is 8%.
As for `CCn1c2ccccc2c2cc(Nc3cc(C)nc4ncnn34)ccc21`, the figure is 0%; as for `COC(=O)COc1ccc(C(=O)OC)cc1`, 2%; as for `CC(C)OC(=O)CSc1nnnn1-c1ccc2c(c1)OCCO2`, 2%.
As for `COc1ccc(CN(C2CCCC2)S(=O)(=O)c2ccc(-n3cnnn3)cc2)cc1OC`, the figure is 0%; as for `CCc1cn([C@H]2C[C@H](O)[C@@H](CO)O2)c(=O)[nH]c1=O`, 0%; as for `CCCn1c(O)c(CN2CCCC(C)C2)c(C)c(C#N)c1=O` (stereo not given), 10%.
As for `CCOc1ccccc1NC(=O)C1CCCN(S(=O)(=O)c2cccc3cccnc23)C1` (stereo not given), the figure is 6%; as for `COC(=O)Cn1c2c(c3cc(C)ccc31)CCCC2`, 1%; as for `O=C(CCN1C(=O)COc2ccccc21)NCCN1CCN(c2cccc(Cl)c2)CC1`, 0%.
Take `COc1cc(S(=O)(=O)N2CCC(N3CCCCC3)CC2)ccc1-n1cnnn1`: the inhibition was 3%.
Regarding `CCOC(=O)N1CCN(C(=O)Nc2ccc3oc(C)nc3c2)CC1`, the inhibition is 7%.
With `CC(C)=CCCC(C)CN(C)CCc1ccccn1` (stereo not given) the figure was 0%.
Consider `O=C(NCC1CCCO1)c1ccc(C(=O)NCC2CCCO2)cc1` (stereo not given), for which the inhibition was 0%.
`COc1ccc(NC(=O)c2cc(C)on2)cc1OC`: the inhibition is 8%.
As for `Cn1c(=O)cc(OCC(=O)N2CCN(c3cccc(C(F)(F)F)c3)CC2)c2ccccc21`, the figure is 12%.
As for `COC(=O)c1ccc(CSc2nnc(-c3ccncc3)o2)o1`, the figure is 0%; as for `[O-][n+]1c2c(nn1-c1ccccc1Cl)-c1nonc1CC2`, 4%.
With `COc1ccc(N2CCC(CNS(=O)(=O)c3cccc(C(F)(F)F)c3)C2)cc1` (stereo not given) the figure was 5%.
With `O=C(NCCN1CCOCC1)NC1(C(F)(F)F)Oc2ccc(Cl)cc2O1` (stereo not given), the inhibition was 0%.
With `COC(=O)c1c(N)sc(C(=O)N2CCOCC2)c1C`, the inhibition is 0%.
With `COc1ccccc1N1CCN(CC(O)c2ccc3cc[nH]c3c2)CC1` (stereo not given) the figure was 5%; with `Cc1occc1-c1nnc(SCC(=O)N2CCOCC2)n1Cc1ccco1`, 6%; with `CC(C)(C)NC(=O)CN(Cc1cccs1)C(=O)c1csnn1`, 0%.
In the case of `CCCSC1=C(C#N)C(c2ccccc2OCC)CC(=O)N1` (stereo not given), the inhibition is 7%.
As for `CCCCOc1ccc(CSc2n[nH]c(C)n2)cc1`, the figure is 0%.
Take `CCN(C(=O)CN1CCN(c2ccccc2OC)CC1)c1c(N)n(Cc2ccccc2)c(=O)[nH]c1=O`: the inhibition is 0%.
As for `O=C(Nc1ccc2c(c1)OCO2)c1cccc(Cl)c1`, the figure is 0%; as for `Cc1ccc(NC2=NC(c3ccccc3)n3c(nc(C)cc3=O)N2)cc1` (stereo not given), 13%.
With `O=C(O)C1C2CCC(C2)C1C(=O)NCCCn1ccnc1` (stereo not given) the figure was 12%.
With `COC(=O)c1cccc(Oc2nc3c(c(=O)n(C)c(=O)n3C)n2C(C)C)c1` the figure was 1%.
On to `COc1cc2nc(N3CCN(C(=O)C4CCCO4)CC3)nc(N)c2cc1OC` (stereo not given), for which the inhibition is 0%.
As for `COc1cc(C(=O)N(C)c2nnc(-c3cccnc3)s2)cc(OC)c1OC`, the figure is 0%; as for `COc1cccc(NC(=O)COC(=O)c2cccnc2)c1`, 0%; as for `CCN(CC)C(=O)Cn1c(=O)n(Cc2ccccc2Cl)c2c1c(=O)n(C)c(=O)n2C`, 3%.
As for `COc1ccccc1CN1CC(C(=O)N2CCN(c3ccc(F)cc3)CC2)CC1=O` (stereo not given), the figure is 0%; as for `Cc1cc(C)c2c(n1)nn1c(N3CCOCC3)cc(C)nc21`, 0%.
With `CN(C1CCS(=O)(=O)C1)S(=O)C12CC3CC(CC(C3)C1)C2` (stereo not given) the figure was 3%.
As for `CC(=O)OCC(=O)[C@@]1(OC(C)=O)[C@@H](C)C[C@H]2[C@@H]3C[C@H](F)C4=CC(=O)C=C[C@]4(C)[C@@]3(F)[C@@H](O)C[C@@]21C`, the inhibition is 0%.
As for `Cc1ccc(Cl)cc1N1CCN(C(=O)C2CCCN(S(=O)(=O)c3cnc[nH]3)C2)CC1` (stereo not given), the inhibition is 0%.

By inhibition is commonly meant the change of the read-out against control, counted positive when it falls.

Values taken from PubChem BioAssay.
